Bioassay records as filed in PubChem.
Shown are actives, neighbours in structure and some others; about 7.5% of the full set was active somewhere.
SMN2 splice up: enhancers of SMN2 splice variant expression; HEK293 SMN2-luciferase splicing reporter, luminescence, 30-36 h; Potency, µM (top dose mostly 46.1 µM), without a hit: at the top dose activity change, positive = activation, most hits filed as activators; 210,000 tested, 2.8% active; AID 1458; further: % of control where 0% means no effect; nearly all actives have a fitted effect of over 55% in size
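HEK293 cells carry an SMN2 minigene-luciferase reporter in which exon 7 inclusion puts luciferase in frame. Cells were seeded at 2000 cells/well, attached for 10-12 hours, then exposed to compounds for 30-36 hours at 37C before ONE-Glo luminescence.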
ELG1 genotox: genotoxicity induction in ELG1-luciferase HEK293T cells; Potency, µM (top dose mostly 46 µM), without a hit: at the highest dose activity change, positive = activation, hits mostly activators; HEK293T ELG1-luciferase reporter, luminescence, 16 h; 330,000 tested, 1.3% active; AID 504466; further: % of control where 0% means no effect; nearly all actives have a fitted effect of over 60% in size
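HEK293T cells expressing luciferase-tagged ELG1 were treated with compound or DMSO for 16 hr at 37°C. Luciferase activity was then read after 30 min with ONE-Glo at room temperature; rising signal flags genetic stress.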
NPC1 prom act: activators of NPC1 promoter; Huh7 NPC1 promoter luciferase reporter, 24 h; Potency, µM (top dose mostly 9.22 µM), for the others: at the top dose activation, usual class: activators; 320,000 tested, 2.4% active; AID 485313; further: % of control where 0% means no effect; nearly all actives have a fitted effect of over 60% in size
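Quantitative HTS used a cell-based reporter: Huh7 cells stably bearing the NPC1 promoter upstream of luciferase were treated with compounds for 24 h, and promoter activation was read as luminescence.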
FLuc counter: firefly luciferase modulation, counter-screen for miR-21 project; P08659; purified FLuc, Km substrates, luminescence inhibition; Potency, µM (doses to about 57.5 µM), inactives show at the top dose activity change, negative = inhibition, most hits filed as inhibitors; 360,000 tested, 6.9% active;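 further: plate controls were vehicle for no effect and reference inhibitor for full effect; nearly all actives have a fitted effect of over 55% in size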
Target sequence (P08659 whole entry, looked up): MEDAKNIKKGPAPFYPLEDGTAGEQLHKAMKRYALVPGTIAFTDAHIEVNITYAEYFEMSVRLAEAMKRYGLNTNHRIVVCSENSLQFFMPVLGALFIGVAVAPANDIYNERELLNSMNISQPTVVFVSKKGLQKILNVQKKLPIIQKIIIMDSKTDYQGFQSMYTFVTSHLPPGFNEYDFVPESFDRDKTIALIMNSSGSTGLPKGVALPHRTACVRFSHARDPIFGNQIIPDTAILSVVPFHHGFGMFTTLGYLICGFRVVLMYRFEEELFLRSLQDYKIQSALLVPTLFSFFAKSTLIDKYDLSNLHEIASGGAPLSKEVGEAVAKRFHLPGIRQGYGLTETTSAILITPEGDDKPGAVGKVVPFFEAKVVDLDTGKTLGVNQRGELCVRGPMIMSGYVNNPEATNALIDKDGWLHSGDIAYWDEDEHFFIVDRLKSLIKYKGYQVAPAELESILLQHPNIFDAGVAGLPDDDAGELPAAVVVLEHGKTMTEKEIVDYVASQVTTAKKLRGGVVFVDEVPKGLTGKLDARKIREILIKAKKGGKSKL
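Purified P. pyralis luciferase, 10 nM final, with Km-level 10 uM D-luciferin and 10 uM ATP in 50 mM Tris acetate pH 7.5, 10 mM Mg acetate, 0.01% Tween-20, 0.05% BSA; 6-point qHTS titration about 60 µM downward; luminescence read.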
Rab9 promoter act: activators of Rab9 promoter; Huh7 Rab9 promoter-luciferase reporter, luminescence, 24 h; Potency, µM (series often up to 9.22 µM), for inactives: at the highest dose activation, negative = inhibition, most hits filed as activators; 320,000 tested, 2.8% active; further: % of control where 0% means no effect; nearly all actives have a fitted effect of over 60% in size
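Measured in stably transfected Huh7 cells bearing a Rab9 promoter–luciferase construct: 24 h compound treatment at 37 °C, followed by luminescence detection.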
* marks the source's active call; other numbers are inactive results; ? = inconclusive; . = no result shown; [ ] = remark or other dose. The call rests on the fitted dose curve; in most records, active means well fitted curve in the direction sought with a large enough effect; inconclusive means small, poorly fitted or top-dose-only effect, or another doubt; inactive means no such curve, though single readings can be large; an effect the other way counts as inactive or inconclusive. Potency means the concentration at half of the fitted maximal effect.

SMILES | SMN2 splice up | ELG1 genotox | NPC1 prom act | FLuc counter | Rab9 promoter act
COc1ccc(NC(=O)c2cc3c([nH]c4ccccc43)c(C)n2)cc1 | 10% | 4% | 2% | 1% | -1%
COc1ccc(Nc2cc(C(=O)NCc3ccccc3)c3ccccc3n2)c(OC)c1 | -1% | . | . | 8.5µM* | .
O=C(C#Cc1ccccc1)Nc1cccc(F)c1 | . | -1% | -9% | 4.3µM* | 0%
COC(=O)Cc1cc(=O)[nH]c(Nc2nc3ccccc3o2)n1 | 24% | 8% | 5% | 17µM* | -4%
O=C(Nc1ccccc1)N1CCC2(CCNCC2)CC1 | 6% | . | . | . | .
c1ccc(-c2ccc(-c3csnn3)cc2)cc1 | ? | 13% | 2.2µM* | ? | 2µM*
COc1ccc2nc(NC(=O)Cc3cccs3)sc2c1 | 10% | 6.5µM* | 2.8µM* | 12µM* | 2.8µM*
O=C(NCc1ccncc1)c1ccc2nc(Cc3ccccc3F)oc2c1 | . | -8% | -4% | -4% | 11%
CC1CCc2c(sc3nnn(CC(=O)Nc4ccc(Cl)cc4)c(=O)c23)C1 (centres undefined) | . | . | . | -16% | .
CCC(C)(C)NC(=O)/C=C/c1cnc2ccccc2n1 | ? | ? | 29% | 11µM* | ?
CC(=O)Nc1ccc(S(=O)(=O)Nc2cccc(-c3nc4ccccc4o3)c2)cc1 | -26% | -7% | -3% | -16% | -6%
CCOc1ccc2nc(SCC)[nH]c2c1 | 4% | 16% | ? | 19µM* | ?
Oc1ccc(-c2nc3ccc4ccccc4c3c3c2CCC3)cc1O | -18%[1.84 µM] | 9% | -2% | 24µM* | 1%
Cc1ccc(-c2nn(-c3ccccc3)cc2/C=N/NC(=O)c2ccc(Br)o2)cc1 | -93% | -14% | -3% | 11µM* | 6%
Cc1[nH]n2c(=O)c3c(nc2c1-c1ccc(F)cc1)CCCC3 | . | -7% | -5% | -1% | -7%
Cc1ccc(NC(=O)C2CCCN(S(=O)(=O)c3cccc4cccnc34)C2)cc1Cl (centres undefined) | -19% | . | . | -8% | .
Oc1ccc(Cl)cc1-c1cc(-c2ccco2)[nH]n1 | 3% | -4% | 28% | 19µM* | 26%
CCCCn1cnc2c(oc3nc4c(cc32)CCCC4)c1=O | . | ? | 0.63µM* | 6µM* | 0.56µM*
COc1ccc(NC(=O)Nc2nc3c(s2)CCCC3)cc1 | 13µM* | 18% | 4µM* | 4.8µM* | 1.8µM*
Cc1noc(C)c1COc1ccc(C(=O)OCC(N)=O)cc1 | 4% | 4% | 1% | -3% | -5%
C=CCn1c(SCc2ccc(C(=O)Nc3ccccc3)cc2)nnc1-c1ccccc1 | -14% | -7% | 13% | 13µM* | 10%
CS(=O)(=O)N1CCN(c2nc(-c3ccc(F)cc3)cs2)CC1 | -25% | -1% | 11% | 11µM* | 14%
O=[N+]([O-])c1ccccc1-c1ccc(C(=S)N2CCCCC2)o1 | . | ? | 2µM* | 8.5µM* | 3.2µM*
CC(=O)c1ccc(C(=O)Nc2sc3c(c2C(N)=O)CCN(Cc2ccccc2)C3)cc1 | . | 11% | -2% | -2% | -3%
CCS(=O)(=O)N1CCCC(C(=O)N2CCc3ccccc3C2)C1 (centres undefined) | -10% | 0% | -1% | 0% | 2%
SMILES | SMN2 splice up | ELG1 genotox | NPC1 prom act | FLuc counter | Rab9 promoter act
COc1ccc(OCc2cc(C(=O)NC(C)c3csc(C)n3)no2)c(Cl)c1 (centres undefined) | . | 7%[9.26 µM] | ? | 13µM* | 4.5µM*
CCOc1ccccc1NC(=O)Nc1ccc2c(c1)OCO2 | . | 11% | 26% | 21µM* | ?
Cc1noc(C(=O)N(C)c2ccccc2)c1Cl | . | -2% | 0% | 0% | -6%
COC(=O)c1cc(CNC(=O)C2CC(=O)N(c3ccc4c(c3)OCCO4)C2)ccc1OC (centres undefined) | . | -3% | . | . | .
FC(F)(F)c1ccccc1/C=N/Nc1ccccn1 | 6% | 6% | -2% | ? | -1%
O=C(C1CC1)N1CCc2cc(S(=O)(=O)N3CCN(c4ccccc4)CC3)ccc21 | . | -4% | -1% | 4% | 1%
Nc1nonc1-c1noc(CCCN2C(=O)c3ccccc3C2=O)n1 | ? | ? | ? | 24µM* | ?
CCCN(C(=O)Cc1nc(N)n[nH]1)C1(C(=O)Nc2c(C)cccc2C)CCCCC1 | -6% | 2% | 1% | -2% | -20%
CC1=C(/C=C/C(C)=C/C=C/C(C)=C/C(=O)Nc2ccc(O)cc2)C(C)(C)CCC1 | 0% | -4% | -18%[46.1 µM] | 3% | -36%[46.1 µM]
O=c1c2cn[nH]c2[nH]c(=S)n1-c1ccccc1 | -17% | 3% | -1% | 0% | -2%
CCc1ccc(NC(=O)C(=O)c2ccccc2NC(C)=O)cc1 | . | ? | 1.6µM* | ? | 2.8µM*
Cc1cc(C(=O)N/N=C/c2ccc(N(C)C)o2)cs1 | . | 18% | 0% | ? | 4%
CCOC(=O)N1CCN(C(=O)CCCOc2ccccc2)CC1 | 13µM* | ? | 2.8µM* | -11%[2.3 µM] | 1.8µM*
CC(=O)OCC1=C(C(=O)O)N2C(=O)C(NC(=O)Cc3cccs3)C2SC1 (centres undefined) | 9% | . | . | . | .
Cc1ccc(C2CN=NC23CCc2ccccc2C3=O)cc1 (centres undefined) | -1% | ? | 8% | 12µM* | 1%
O=C(Nc1ncn[nH]1)c1ccc([N+](=O)[O-])cc1[N+](=O)[O-] | -3% | -3% | 3% | 2% | 17%
CCN(CC(=O)Nc1ccc(OC)cc1)CC(=O)Nc1ccc2c(c1)OCO2 | . | 0% | -3% | 3% | 1%
C[C@H]1C[C@H]2[C@H]3CCC4=CC(=O)C=C[C@@]4(C)[C@]3(F)[C@H](O)C[C@]2(C)[C@@]1(O)C(=O)COP(=O)(O)O | 3%[9.22 µM] | . | . | . | .
O=C(N/N=C/c1cc([N+](=O)[O-])ccc1O)c1c[nH]c2ccccc12 | . | 15% | 0% | -9% | -3%
CC1(C)c2ccccc2-c2nc3ccccc3cc2C1O (centres undefined) | . | 0% | -5% | 15µM* | 4%
O=C(Cc1cccs1)Nc1nc2ccccc2s1 | 17% | 8% | ? | 15µM* | 3.2µM*
Cc1cc(C(=O)Nc2nc3ccc(Cl)cc3s2)nn1C | . | ? | 1.4µM* | 2.1µM* | 0.63µM*
COc1cc2ccccc2cc1C(=O)NNC(=O)c1ccccc1O | . | 16% | 2% | ? | 7%
O=C(/C=C/Nc1cccc(C(F)(F)F)c1)c1ccc(Oc2ncccn2)cc1 | -10% | 0% | ? | 12µM* | ?
